An excerpt weighted towards active compounds, which were near 8.9% of everything screened.
DRD3 antagonist – D3 dopamine receptor (human) antagonism. P35462. D3R cells, DiscoveRx beta-arrestin luminescence, antagonist mode; active compounds read low. max response, negative = inhibition, %. actives 2.5% (n = 360,000); in the data active = max response below about -50%; inconclusive = no clear call, values can overlap the other calls; note: % is set by controls: 0 for no effect and ±100 for the full control effect
Target sequence (P35462 whole entry, looked up): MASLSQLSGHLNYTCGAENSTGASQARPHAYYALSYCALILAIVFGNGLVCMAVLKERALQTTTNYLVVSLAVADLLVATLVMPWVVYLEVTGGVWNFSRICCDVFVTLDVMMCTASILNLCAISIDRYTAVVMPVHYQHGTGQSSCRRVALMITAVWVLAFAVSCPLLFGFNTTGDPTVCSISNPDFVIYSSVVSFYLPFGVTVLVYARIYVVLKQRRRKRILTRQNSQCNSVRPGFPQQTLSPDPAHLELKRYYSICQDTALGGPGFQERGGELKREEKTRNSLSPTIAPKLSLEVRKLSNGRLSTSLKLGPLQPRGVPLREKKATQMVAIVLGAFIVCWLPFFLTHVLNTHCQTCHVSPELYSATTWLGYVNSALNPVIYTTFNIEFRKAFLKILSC
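Cells expressing the human receptor were seeded at 1500 cells/well, incubated overnight at 37 degrees C in 5% CO2, then exposed to library compounds with dopamine controls for 90 minutes at 37 degrees C before luminescent detection.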
MCF10A rerep – induces DNA re-replication in MCF 10a normal breast cells. Potency, µM (highest dose often 46.1 µM), without a hit: at the highest dose activity, positive = re-replication, actives largely listed as activators. actives 2.9% (n = 350,000). AID 624296. MCF 10A DNA re-replication, Hoechst nuclear intensity, 48 h; note: potency is the fitted concentration of half-maximal effect; % of control where 0% means no effect; nearly all actives have a fitted effect of over 50% in size
KB-V1 cytotox – kills drug-selected multidrug resistant KB-V1 cells | actives 3.4% (n = 400,000) | KB-V1 MDR cells viability, CellTiter-Glo, 72 h | AID 1347076 | Potency, µM (highest dose often 46.1 µM), actives largely listed as cytotoxic; note: potency is the fitted concentration of half-maximal effect; % is set by controls: 0 for no effect and ±100 for the full control effect; nearly all actives have a fitted effect of over 60% in size
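Luminescent ATP read-out (CellTiter-Glo, 10 min) measures survival of drug-selected KB-V1 MDR cells after 72 h, 37 degrees C compound exposure. Medium: phenol-red-free DMEM, 10% FBS. Values from fitted concentration-response curves.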
KB-3-1 tox – KB-3-1 parental cell cytotoxicity. actives 1.4% (n = 400,000). Potency, µM (doses to about 46.1 µM), actives largely listed as cytotoxic. KB-3-1 viability, CellTiter-Glo ATP luminescence, 72 h. AID 1347075; note: potency is the fitted concentration of half-maximal effect; % is set by controls: 0 for no effect and ±100 for the full control effect; nearly all actives have a fitted effect of over 60% in size
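Viability of parental KB-3-1 cells, measured by CellTiter-Glo luminescence, followed a 72 h incubation at 37 °C with pinned compounds in phenol-red-free DMEM containing 10% FBS.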
DRD3 agonist – agonists of human D3 dopamine receptor; D3R DiscoveRx beta-arrestin cells, luminescence, 90 min; max activation, %; actives 0.58% (n = 410,000); in the data active = max activation above about 30%; note: 0% is about no effect
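Cells at 1500/well, incubated overnight, then treated with pinned compounds (dopamine as control) for 90 min at 37 degrees C. DiscoveRx reagent added for 30 - 60 minutes at room temperature; luminescence read.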
SW480 rereplic – inducers of DNA re-replication in SW480 colon cancer cells; actives 1.8% (n = 340,000); SW480 DNA re-replication, Hoechst DNA content imaging, 48 h; AID 624297; Potency, µM (doses to about 46.1 µM), without a hit: top-dose re-replication activation, actives largely listed as activators; note: potency is the fitted concentration of half-maximal effect; % of control where 0% means no effect; nearly all actives have a fitted effect of over 55% in size
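Treated cells incubate 48 hr (37 C, 5% CO2), are stained 40 min with Hoechst, and nuclear fluorescence is enumerated; a rise in nuclei with high DNA signal marks re-replication.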
* marks the source's active call; other numbers are inactive results; i = inactive; ? = inconclusive; . = no result shown; ! = not active in a repeat; [ ] = dose if it differs, or a comment. Unless noted, calls come from the whole dose curve; as a rule, active = well fitted curve in the direction sought with a large enough effect; inconclusive = small, poorly fitted or top-dose-only effect, or another doubt; inactive = no such curve, though single readings can be large; an effect the other way counts as inactive or inconclusive.

SMILES	DRD3 antagonist	MCF10A rerep	KB-V1 cytotox	KB-3-1 tox	DRD3 agonist	SW480 rereplic
CN(Cc1ccccc1)C(=O)Nc1c(Cl)cccc1Cl	-50.6*	.	?	i	-7.3	.
O=C(CSc1ccc2nnc(-c3ccncc3)n2n1)Nc1ccc2c(c1)OCCO2	-59.3*	28.1%	i	i	-4.1	-2.8%
COc1ccccc1CNC(=O)Cn1nc(C)n2cccc2c1=O	.	.	i	i	-6.2	.
CCCCn1nnnc1C(c1ccccc1)N1CCN(C)CC1 (stereo not drawn)	22.1	.	i	i	0.4	.
CCc1cc(=O)oc2c(C)c(OCC(=O)Nc3ccc(S(=O)(=O)N(CC)CC)cc3)ccc12	.	.	i	i	-6.6	.
O=C(CC(=O)Nc1ccccc1[N+](=O)[O-])Nc1ccccc1[N+](=O)[O-]	-63.9*	2.4%	i	i	-10.1	2.0%
O=C(O)CCN1C(=O)CC(N2C(=O)/C(=C/c3ccc(Cl)cc3)SC2=S)C1=O (stereo not drawn)	0.0	?	i	i	31.0*	-5.5%
COc1cc([N+](=O)[O-])ccc1NC(=O)CN(C)C	-14.0	?	i	i	1.6	3.9%
Cc1ccc(F)cc1NC(=O)c1c(-c2ccccc2)noc1C	-50.0*	0.7%	i	i	1.8	-7.4%
COc1ccc(C(=O)Nc2ccc(-c3nc4ccccc4[nH]3)cc2)cc1OC	.	.	?	i	.	.
COc1ccc(-n2c(SCc3ccccc3F)nc3c([nH]c4ccccc43)c2=O)cc1OC	.	.	?	i	5.1	.
CCCCC[C@H](O)/C=C/[C@H]1C=CC(=O)[C@@H]1C/C=C\CCCC(=O)O	.	20.9%	.	.	.	-0.9%
CCc1cc(C(=O)c2ccc(C)cc2)c(NC(=O)CCl)s1	-15.1	?	?	23.1µM*	3.8	?
CCOCCn1cnc2sc(C(=O)Nc3ccccc3C(=O)OC)c(C)c2c1=O	.	.	i	i	-32.9	.
COC(=O)c1ccc2c(=O)n(CCCCCC(=O)NCc3ccc(Cl)cc3)c(=O)[nH]c2c1	.	.	i	i	-13.8	.
C=CCn1c(SCc2nc3ccccc3c(=O)[nH]2)nc2ccccc2c1=O	6.7	?	i	i	1.5	15.9%
CC(=O)NC(Cc1ccccc1)C(=O)N1CCN(C(=O)c2ccco2)CC1 (stereo not drawn)	-12.3	0.2%	i	i	-6.0	-3.0%
O=C(Nc1ccccc1)N1CCCC(c2nc(-c3cccs3)no2)C1 (stereo not drawn)	-11.5	-0.1%	11.6µM*	i	-13.0	-4.2%
N#Cc1cc2c(=O)n3ccccc3nc2n(Cc2cccnc2)c1=O	0.6	11.6µM*	i	i	3.6	2.31µM*
CCC(Sc1nc2sc(C(=O)OC)c(C)c2c(=O)n1N)C(=O)NCC1CCCO1 (stereo not drawn)	-1.0	-10.7%	16.4µM*	i	1.4	-7.1%
O=C(NCCc1ccccc1)c1coc(=O)c(Br)c1	-22.2	?	?	?	7.6	10.3µM*
CC(C)(S)C(=O)N[C@@H](CS)C(=O)O	.	.	.	.	5.8	.
Cc1cc(C)c(C#N)c(N2CCOCC2)n1	13.1	-0.6%	?	i	-2.4	0.1%
NC(C(=O)O)C(O)c1ccc(O)c(O)c1 (stereo not drawn)	.	8.4%	.	.	.	-5.6%
Cc1ccc(Cn2cc(S(=O)(=O)c3cccc(C)c3)c(=O)c3cc(F)c(N4CCOCC4)cc32)cc1	.	.	.	.	-3.9	.
SMILES	DRD3 antagonist	MCF10A rerep	KB-V1 cytotox	KB-3-1 tox	DRD3 agonist	SW480 rereplic
COc1ccc(CCN2CC(C(=O)OCC(=O)c3c(N)n(CC(C)C)c(=O)n(C)c3=O)CC2=O)cc1OC (stereo not drawn)	45.8	.	i	i	13.9	.
CN(C)c1ccc(-c2nc3ccccn3c2/N=C/c2ccc(Br)cc2)cc1	0.0	-1.9%	9.2µM*	14.6µM*	-12.3	?
C/C(=N\NC(=O)C1COc2ccccc2O1)c1ccccn1 (stereo not drawn)	?	18.4µM*	?	?	-19.6	13.8%
COc1cccc(NC(=O)C2CCN(S(=O)(=O)c3cccc4nonc34)CC2)c1	.	.	i	i	-8.1	.
CC(C)Cn1c(/C=N/Nc2nc3ccccc3[nH]2)nc2ccccc21	-70.8*	10.0%	?	16.4µM*	-0.6	?
CC(C)NC(=O)CSc1nnc(-c2ccc(C(C)(C)C)cc2)n1C	5.7	?	25.9µM*	i	2.2	-21.3%
CCN1CCCC(NC(=O)c2cc([N+](=O)[O-])ccc2OC)C1 (stereo not drawn)	-59.6*	5.6%	i	i	-25.6	-2.2%
CC1=CC(=O)C=CC1=Nc1ccc(N(C)C)cc1	-50.7*	.	?	?	-10.6	.
COc1ccc(-c2csc(Nc3cccc(C)n3)n2)cc1C	9.0	?	i	i	41.5*	4.6%
C#CCN1C(=O)S/C(=C\c2ccc(-c3ccc(C(=O)O)cc3C)o2)C1=O	-9.7	-6.0%	i	i	-2.4	20.0%
Cc1ccc(CNC(=O)C2CCN(S(=O)(=O)c3ccc(F)cc3)CC2)cc1	.	.	i	i	3.3	.
O=C(NCc1ccc(Cl)cc1)C1CCCN(C(=O)c2cnn(-c3ccc(F)cc3)c2-n2cccc2)C1 (stereo not drawn)	.	.	.	.	0.6	.
CCn1c(C)c(C2=CCN(S(=O)(=O)c3ccc(C)cc3)CC2)c2ccccc21	-3.2	?	16.4µM*	?	-5.1	2.8%
CCOC(=O)N1CCC(NC(=O)c2ccc3c(c2)N=C(C)c2c(C)ccc(C)c2S3)CC1	-17.0	23.0%	5.17µM*	2.06µM*	-11.2	7.31µM*
O=S(=O)(c1ccccc1)N(c1ccccc1)S(=O)(=O)c1ccccc1	5.2	10.2%	9.2µM*	?	1.2	7.0%
C(=NN=Cc1c[nH]c2ccccc12)c1c[nH]c2ccccc12	2.0	.	i	i	9.4	.
COc1ccc(Nc2nc(-c3sc(C)nc3C)cs2)cc1	17.3	?	1.64µM*	5.8µM*	-1.8	1.46µM*
N#C/C(=C\c1cn(CC(=O)N2CCCCC2)c2ccccc12)C(=O)NCc1ccc2c(c1)OCO2	-14.7	0.7%	25.9µM*	i	4.1	1.64µM*
CCOC(=O)c1c(C)[nH]c(C)c1S(=O)(=O)NCC(=O)N(C)c1ccc(C)c(C)c1	.	.	i	i	-15.8	.
CCOC(=O)c1c(C)[nH]c(C(=O)CN2C(=O)NC(C)(c3ccc4ccccc4c3)C2=O)c1C (stereo not drawn)	13.3	-1.6%	10.3µM*	i	5.4	12.7%
Cc1ccc(-n2nc(C)c(C(=O)NCCCN3CCN(c4ccc(F)cc4)CC3)c2-n2cccc2)cc1	.	.	16.4µM*	14.6µM*	-13.2	.
